# HP1b binding inh = HTS for Inhibitors of HP1-beta Chromodomain Interactions with Methylated Histone Tails; Chromobox protein homolog 1 (Homo sapiens), P83916; AlphaScreen HP1-beta / biotin-H3K9me3 peptide binding; Potency, µM (series often up to 114 µM), for the others: at the top dose activity change, negative = inhibition, usual class: inhibitors; 390,000 tested, 0.56% active; AID 540317, 2011; note: nearly all actives have a fitted effect of over 70% in size
#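 Compound inhibition of the preformed complex between 50 nM HP1-beta and 50 nM biotinylated H3K9me3 peptide was read by AlphaScreen. Buffer was PBS pH 7.4 with 0.01% Tween-20. Incubations ran 30 min at room temperature, with 10 ug/mL donor/acceptor beads.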
# G9a block = qHTS Assay for Inhibitors of Histone Lysine Methyltransferase G9a; Histone-lysine N-methyltransferase EHMT2 (Homo sapiens), Q96KQ7; G9a H3K9 monomethylation, AlphaScreen, 2 h; Potency, µM (highest dose often 102 µM), without a hit: top-dose activity, negative = inhibition, hits mostly inhibitors; 350,000 tested, 8.8% active; AID 504332, 2011; note: % is set by controls: 0 for no effect and ±100 for the full control effect; nearly all actives have a fitted effect of over 75% in size
#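 G9a (20 nM) was preincubated 15 min with compound, then reacted 2 h at room temperature with 500 nM biotin-H3K9 peptide and 20 µM SAM. Monomethyl-H3K9 detected by AlphaScreen using anti-H3K9me1 antibody.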
# JMJD2A Tudor inh = qHTS Assay for Inhibitors of JMJD2A-Tudor Domain; AID 504339, 2011; 390,000 tested, 4.4% active; Lysine-specific demethylase 4A (Homo sapiens), O75164; AlphaScreen JMJD2A-Tudor / H3K4me3 peptide binding; Potency, µM (top dose mostly 114 µM), without a hit: at the top dose activity change, negative = inhibition, most hits filed as inhibitors; note: % is set by controls: 0 for no effect and ±100 for the full control effect; nearly all actives have a fitted effect of over 50% in size
# L3MBTL1 block = qHTS Assay for the Inhibitors of L3MBTL1; Lethal(3)malignant brain tumor-like protein 1 (Homo sapiens), Q9Y468; 230,000 tested, 0.66% active; AlphaScreen L3MBTL1–H3K9me1 peptide binding; Potency, µM (titrated, usually from 57.1 µM), for inactives: at the top dose activity, negative = inhibition, hits mostly inhibitors; note: % is set by controls: 0 for no effect and ±100 for the full control effect; nearly all actives have a fitted effect of over 60% in size
#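 L3MBTL1 50 nM + b-AHA-H3(1-15)K9me1 75 nM, 30 min RT; compound added, 30 min RT; streptavidin donor/Ni-chelate acceptor beads 10 ug/mL each final, 30 min RT dark; AlphaScreen read.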
# BAZ2B inh = qHTS Assay for Inhibitors of BAZ2B. Bromodomain adjacent to zinc finger domain protein 2B (Homo sapiens), Q9UIF8. 360,000 tested, 4.4% active. Potency, µM (titrated, usually from 114 µM), for the others: at the top dose activity change, negative = inhibition, most hits filed as inhibitors. AlphaScreen BAZ2B-H3K14Ac peptide displacement. AID 504333, 2011; note: % is set by controls: 0 for no effect and ±100 for the full control effect; nearly all actives have a fitted effect of over 60% in size
#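 Complex of BAZ2B and biotin-H3K14Ac (50 nM apiece) forms over 30 min at RT, then faces library compounds up to 110 uM for another 30 min; AlphaScreen beads added, 20 min dark incubation, luminescence read.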
# Sfp inh = qHTS Assay for Inhibitors of Bacillus subtilis Sfp phosphopantetheinyl transferase (PPTase); 4'-phosphopantetheinyl transferase ffp (Bacillus subtilis), Q9F4F7; Biochemical Sfp PPTase activity, qHTS; Potency, µM, for inactives: largest response in the series, negative = inhibition, actives largely listed as inhibitors; 310,000 tested, 3.5% active; AID 1490, 2009;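 note: the enzyme is Sfp with the accession as filed and its product quenches rhodamine fluorescence; 0% = enzyme reaction without inhibitor and -100% = no enzyme wells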
#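 After 15 min at room temperature with compound, 15 nM Sfp received 5 uM rhodamine-CoA plus 12.5 uM BHQ-2-ybbR (50 mM Hepes pH 7.6, 10 mM MgCl2). Rate came from the fluorescence difference over 30 min, ex 525/em 598 nm.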
# The depositor's hits bear a star; ? = inconclusive; / = no result given; [ ] = another dose, or the depositor's remark. An excerpt weighted towards active compounds, which were near 12% of everything screened. Calls come from the whole dose curve; as a rule, active = well fitted curve in the direction sought with a large enough effect; inconclusive = small, poorly fitted or top-dose-only effect, or another doubt; inactive = no such curve, though single readings can be large; an effect the other way counts as inactive or inconclusive. Potency is the fitted concentration of half-maximal effect.
SMILES,HP1b binding inh,G9a block,JMJD2A Tudor inh,L3MBTL1 block,BAZ2B inh,Sfp inh
COc1ccc(OC)c(CC2C(=O)Nc3ccc(Br)cc32)c1 (stereo not given),1.4%,?,?,/,?,/
O=P(c1ccccc1)(c1ccccc1)C(O)c1ccccn1 (stereo not given),35.0%,/,?,-12.1%,20µM*,79.4µM*
O=C(CSc1cn[nH]n1)Nc1nc2ccccc2s1,33.7%,39.8µM*,-13.4%,/,-0.6%,34.9%
COC(=O)C(CC(C)C)NC(=O)C(N)Cc1ccccc1 (stereo not given),11.8%,44.7µM*,?,5.8%,3.8%,9.8%
Cc1nn(-c2ccccc2)c2nc(-c3ccncc3)cc(C(=O)NCc3ccco3)c12,-12.3%,50.1µM*,?,-0.8%,-0.6%,-24.9%
CC(=O)c1cc(-c2ccc(F)cc2)n(CC(=O)NC2CCCCCC2)c1C,27.2%,7.0%[59 µM],-5.1%,/,-0.1%,/
O=c1oc2ccccc2c(O)c1Cc1cc(Cl)c2cccnc2c1O,25.0%,/,-35.9%,55.6%,31.6µM*,25.8%
COc1ccc(CNC(=O)c2cnc3sc(N4CCCC4)nn3c2=O)c(OC)c1,50.0%,3.4%[59 µM],-8.0%,/,-16.9%,/
COc1ccc(OC)c(-c2noc(N3CCN(c4cccc(C)c4C)CC3)n2)c1,24.4%,?,-28.4%,/,-14.5%,/
COc1ccc(C(=O)Nc2nnc(C3=COCCO3)o2)cc1OC,53.1%,42.8%,50.1µM*,/,15.8µM*,23.3%
O=C(CCN1C(=O)/C(=C/c2ccc3c(c2)OCO3)SC1=S)Nc1ccc(C(=O)O)cc1,?,21.1%[2.33 µM],44.7µM*,/,35.5µM*,-6.5%
COc1ccc(OCC(=O)NCc2ccc3c(c2)CCN3C(=O)c2ccc(F)cc2)cc1,19.1%,-1.5%[59 µM],-22.0%,/,-2.4%,/
COCCCn1c(=NC(=O)c2ccncc2)c(C#N)cc2c(=O)n3cccc(C)c3nc21,15.5%,-9.2%[59 µM],-12.6%,3.4%,-1.0%,12.7%
COc1ccc(NC(=O)/C(C#N)=C/c2ccc(Br)o2)cc1,-0.2%,-43.2%[12.7 µM],?,31.6µM*,50.1µM*,?
COc1ccc(C(=O)NC(=S)Nc2cc(C)ccn2)cc1[N+](=O)[O-],37.2%,2.82µM*,-12.8%,5.4%,-31.4%,-8.8%
CC12CCC=CC1C(c1ccc(Br)cc1F)N(Cc1ccccc1)C2=O (stereo not given),22.3%,/,-6.9%,/,/,?
COC(=O)C1=C(C)NC(=O)/C1=C\c1cc(C)n(-c2ccccc2C)c1C,-67.6%,44.7µM*,44.7µM*,/,44.7µM*,-14.3%
COc1ccc2c(c1)c1c(c(=O)n(Cc3ccccc3)c(=O)n1Cc1ccccc1)n2C,74.3%,?,20.3%,/,3.1%,/
COc1ccccc1NC(=S)NC(=O)Cc1ccccc1,31.3%,/,0.3%,/,/,/
N#Cc1c(NC(=O)c2cc3nc(-c4ccc(Br)cc4)cc(C(F)(F)F)n3n2)sc2c1CCCC2,-10.2%,10µM*,-11.0%,/,3.6%,/
CCc1n[nH]c(=S)n1/N=C/c1c(O)ccc2ccccc12,36.8%,?,14.1µM*,-3.1%[2.29 µM],-23.9%,-13.9%
CC(C)=CCCC1(C)C=Cc2c(c(C)cc3c2[nH]c2ccccc23)O1 (stereo not given),/,/,/,/,/,18.5%
CSc1ncc(Cl)c(C(=O)Nc2c(C(=O)c3ccc(C)cc3)oc3ccccc23)n1,12.9%,-8.6%[59 µM],-13.2%,/,-8.2%,/
NS(=O)(=O)c1ccc(NC(=O)N2c3ccccc3Sc3ccccc32)cc1,13.4%,/,-24.6%,-27.7%,50.1µM*,-9.7%
CCn1nc(C(=O)Nc2ccccc2N2CCCC2)c2ccccc2c1=O,?,25.1µM*,35.5µM*,?,39.8µM*,/
